# Test results reported in PubChem BioAssay (NCATS).
# Results filed as inconclusive are left out. Unmarked numbers belong to inactive results. The source made the active and inactive calls. Calls follow the shape of the dose curve; as a rule, active = well fitted inhibition curve with a large enough effect; inconclusive = small, poorly fitted or top-dose-only effect; inactive = flat fitted curve, though single readings scatter.
# Test system: MCC-26
# Experiment: qHTS assay to identify novel small-molecules to repurpose for Merkel cell carcinoma treatment (AID 1296009); also: nearly all actives have a fitted effect of over 60% in size
# Details: MCC and control cell lines, CellTiter-Glo viability, 72 h; series mostly up to 46 µM; activity change, negative = cytotoxicity: at the top concentration
# Source text: MCC is a rare and aggressive neuroendocrine skin cancer with limited treatment options. Approximately 80% of MCCs have the Merkel cell polyomavirus (MCPyV) DNA integrated into the host genome (virus-positive: VP-MCC) and viral oncogenes drive oncogenesis. The remaining MCCs are virus-negative (VN-MCC) and are caused by UV mutagenesis. To identify novel treatments for VP-MCC and/or VN-MCC we screened three VP-MCC cell lines (WAGA, MKL-1, MKL-2), three VN-MCC cell lines (MCC-13, MCC-26, UISO), and four immortalized, non-transformed control cell lines (HaCaT, HEK293T, CRL7250, NIH-3T3) against ~2,400 compounds in the NCGC Pharmaceutical Collection (NPC) and ~1,900 compounds in the Mechanism Interrogation PlatE (MiPE). Using cell viability as a readout (CellTiter-Glo assay) we found both overlapping and distinct drugs that can be repurposed for the treatment of VP-MCC and VN-MCC.
# A high-throughput screen was conducted in 1536-well white flat bottom plates (Corning) on a Kalypsys robotic system. Cell lines WAGA, MKL-1, MKL-2, MCC-13, MCC-26, UISO, HaCaT, HEK293T, CRL7250, and NIH-3T3 were screened against 2 small molecule annotated drug libraries NPC and MIPE in dose response (8 and 11 pt. respectively) measuring cell viability after 72 hours of incubation. […] A 1,536 pintool (Kalypsys) was used to transfer 23 nL of compound in DMSO to the 1,536-well assay plates. After 72 hr incubation at 37 degree celsius, 2.5 uL of CellTiter-Glo (Promega) was dispensed into each well using a BiorapTR. Plates were incubated at room temperature for 10 min, transferred to a ViewLux (PerkinElmer) and the luminescence was recorded using an exposure time of 2 seconds. Relative luminescence units (RLUs) were normalized to in-plate controls (no cells as a positive (cytotoxicity) control, DMSO as negative control) and the normalized data was processed using NCATS in-house software.
# % is scaled to controls: 0 for no effect and ±100 for the full control effect; potency is read from the fitted curve at half-maximal effect.
Structure (SMILES),"activity change, negative = cytotoxicity",Potency
C=C[C@@H]1CN2CCC1C[C@H]2[C@H](O)c1ccnc2ccccc12 (stereo not given in full),-11.3%,
COc1cccc2c1[C@]13CCN(CC4CC4)[C@H](C2)[C@]1(OC)CCC(=O)C3,8.04%,
O=S(=O)(F)Cc1ccccc1,-9.14%,
C#CC1(O)CCC2C3CCC4=CC(=O)CCC4(C)C3CCC21C (stereo not given),-19.8%,
CCCCOC(=O)c1ccccc1C(=O)OCc1ccccc1,-0.178% [at 92.7 µM],
CC1=C(C(=O)O)N2C(=O)[C@@H](N)[C@H]2SC1,5.21% [at 16.1 µM],
CC(=O)[O][Hg][c]1ccccc1,,2660 nM (active)
CCC(=O)OC1CCC2C3CCC4=CC(=O)CC[C@@]4(C)C3CC[C@]12C (stereo not given in full),10.1%,
C[C@]12CC[C@H]3[C@@H](CCC4=CC(=O)CC[C@@]43C)[C@H]1CC[C@H]2OC(=O)CCC1CCCC1,-7.31%,
CC(N[C@H]1C[C@H]1c1ccccc1)c1ccc2c(c1)OCCO2 (stereo not given in full),0.613%,
CC(=O)OCC1=C(C(=O)O)N2C(=O)[C@@H](N)[C@@H]2SC1,1.11%,
Nc1ccc(N=Nc2ccccc2)cc1,-5.38% [at 92.7 µM],
O=S(=O)(CC1CS1)c1ccc(Oc2ccccc2)cc1 (stereo not given),-12.9%,
CN1CCN(c2ccc([N+](=O)[O-])c3no[n+]([O-])c23)CC1,8.46%,
CC(=O)Nc1ccc(OC[C@](C)(O)C(=O)Nc2ccc([N+](=O)[O-])c(C(F)(F)F)c2)cc1,-4.87%,
CCCCCC[C@H]1C(=O)O[C@H](C)[C@H](NC(=O)c2cccc(NC=O)c2O)C(=O)O[C@@H](C)[C@@H]1OC(=O)CC(C)C,-11.2%,
c1cc2ccc3cccc4ccc(c1)c2c34,-6.45% [at 92.7 µM],
COC1=C[C@@H]2[C@@H]3Cc4ccc(OC)c(O)c4[C@]2(CCN3C)CC1=O,-10.6%,
CCCCC(CC)COC(=O)c1ccccc1C(=O)OCC(CC)CCCC (stereo not given),8.36% [at 92.7 µM],
COc1ccc2c(c1)CN(C)CC2c1ccc(Cl)c(Cl)c1 (stereo not given),-17.7%,

Structure (SMILES),"activity change, negative = cytotoxicity",Potency
COC(=O)[C@@H](N)CCCN=C(N)N[N+](=O)[O-],1.19%,
C=CCC1=C(C)C(OC(=O)C2C(C=C(C)C)C2(C)C)CC1=O (stereo not given),-3.95% [at 92.7 µM],
O=C(O)c1cc(Oc2ccc(C(F)(F)F)cc2Cl)ccc1[N+](=O)[O-],-2.24%,
C[C@@]12OC(=O)[C@]1([C@@H](O)[C@@H]1C=CCCC1)NC(=O)[C@H]2CCCl,,833 nM (active)
O=C(NCC1CCOCC1)c1cnc(Nc2ccc(Cl)cc2Cl)nc1C(F)(F)F,-2.7%,
NC1CC1c1ccccc1 (stereo not given),-1.81%,
C[C@]12Cc3cn[nH]c3C[C@@H]1CC[C@@H]1[C@H]2CC[C@@]2(C)[C@H]1CC[C@]2(C)O,8.01%,
Cc1c(C(=O)Nc2cccc(C(F)(F)F)c2)cc(-c2ccccc2)n1CCCN1CCOCC1,-7.13%,
O=C1C(I)=CC(=C(c2cc(I)c(O)c(I)c2)c2ccccc2C(=O)O)C=C1I,16.2%,
O=C1C=CC[C@@H]2[C@H]3CCCN4CCC[C@@H](CN12)[C@@H]34,-10.2%,
C[C@]12COC(=O)C[C@@H]1CC[C@@H]1[C@H]2CC[C@@]2(C)[C@H]1CC[C@]2(C)O,2.22%,
C=CC(=O)NCNC(=O)C=C,7.18% [at 92.7 µM],
CCCC[N+]1(C)[C@H]2CC(OC(=O)[C@H](CO)c3ccccc3)C[C@H]1[C@H]1O[C@H]12 (stereo not given in full),4.3%,
CC[C@@H](C(N)=O)N1CCCC1=O,-5.4%,
COc1ccc(CC2NCCc3cc(OC)c(OC)cc32)cc1OC (stereo not given),-15.8%,
O=c1[nH]c2ccc(Cl)cc2c(N[C@@H]2CN3CCC2CC3)c1-c1nc2ccccc2[nH]1,,7430 nM (active)
CC(O)CN1CCN(CC(=O)[O-])CCN(CC(=O)[O-])CCN(CC(=O)[O-])CC1.[Gd+3] (stereo not given),4.5%,
Cc1cc(O)ccc1Cl,1.65%,
CCCCCCCCCC(CC)c1ccc(S(=O)(=O)O)cc1 (stereo not given),-2.03% [at 92.7 µM],
CC(C)(O)C(=O)Nc1ccc([N+](=O)[O-])c(C(F)(F)F)c1,-12.8%,
